# Results taken from PubChem BioAssay AID2318 (National Center for Advancing Translational Sciences (NCATS), 2010).
# Some of the results follow. Results filed as inconclusive are left out. Unmarked numbers belong to inactive results. Calls of active or inactive are those of the source. Calls come from the whole dose curve.
# Assay: Cycloheximide Counterscreen for Small Molecule Inhibitors of Shiga Toxin (Confirmatory); for activity (activation): 0% is about no effect
# Conditions: protein synthesis reporter, Shiga toxin assay; series mostly up to 38.3 µM; activity (activation): at the top concentration
# Potency is the fitted concentration of half-maximal effect.
SMILES,activity (activation) [%],Potency
COc1ccc(N(CCC#N)S(=O)(=O)c2ccc(Cl)cc2)cc1,-0.698,
O=C(c1cc(-c2cccc(O)c2)on1)N1CCc2ccccc2C1,6.25,
CCOc1ccc(NC(=O)Nc2ccc(N(C)C(C)=O)cc2)cc1,-0.368,
Cc1ccc(-c2cc(C(=O)N3CCc4ccccc4C3)no2)cc1,8.15,
C=CCNC(=O)c1ccc(C)c(Br)c1,0.854,
CSCc1cc(N2CCOCC2)nc(SCc2ccc(Cl)cc2Cl)n1,0.955,
Cc1nc(SCC(=O)Nc2cc(C)on2)c2c3c(sc2n1)CCCC3,-1.97,
O=C(COC(=O)c1cccs1)Nc1ccccc1Cl,-0.535,
Nc1nonc1C(=O)NCCc1ccccc1,2.33,
CCCc1nc2ccccc2c(=O)n1NC(=O)c1c(O)c2ccccc2[nH]c1=O,-5.8,
COc1ccc(S(=O)(=O)Nc2ccc3c(c2)OCO3)cc1Cl,4.32,
CC(=O)c1ccc(N2CCN(C(=O)c3ccc4nc[nH]c4c3)CC2)cc1,6.86,
CN(Cc1nc2ccc(F)cc2[nH]1)Cc1nc(CC2CC2)no1,0.109,
CCN1CCN(Cc2c(O)ccc3c(=O)c(-c4ccc(OC)c(OC)c4)c(C(F)(F)F)oc23)CC1,0.38,
Cc1cc(C(=O)COC(=O)C2CC2)c(C)n1-c1ccc(F)cc1,,2000 nM (active)
COc1ccccc1N1N=C(c2cccs2)CC1c1ccccc1 (stereo not drawn),-0.737,
COc1ccc(-c2noc(COc3ccc(Cl)c(C)c3)n2)cc1,-0.685,
COc1ccc(C(=O)Nc2ccccc2C(=O)NCc2ccco2)cc1,-0.236,
